# Laboratory results: PubChem BioAssay (NCI)
# Compounds without any hit were thinned out: in the full panel of roughly 83,000, 20% have a hit.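 Interpretation: 100, growth as untreated; towards 0, rising growth inhibition; 0, no net growth; 0 to -100, cell death. Compounds scoring below 10 were considered active.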 Unmarked numbers belong to inactive results. The source made the active and inactive calls.
# How the values were obtained:
# Assay in all cases: NCI-60 one-dose screen, 48 h (100 = growth as untreated, 0 = no growth, -100 = all killed)
# NCI-H23 lung = settings: 10 µM unless noted
# NCI-H460 lung = settings: 10 µM unless noted
# K-562 leukemia = settings: 10 µM unless noted
# RXF 393 renal = settings: 10 µM unless noted
# SF-295 CNS = settings: 10 µM unless noted
# HT29 colon = settings: 10 µM unless noted
# U251 CNS = settings: 10 µM unless noted
# SK-MEL-5 melanoma = settings: 10 µM unless noted
# UO-31 renal = settings: 10 µM unless noted
# CAKI-1 renal = settings: 10 µM unless noted
# HL-60(TB) leukemia = settings: 10 µM unless noted
# CCRF-CEM leukemia = settings: 10 µM unless noted
# RPMI-8226 leukemia = settings: 10 µM unless noted
# HS 578T breast = settings: 10 µM unless noted
# T-47D breast = settings: 10 µM unless noted
# BT-549 breast = settings: 10 µM
# HCT-116 colon = settings: 10 µM unless noted
# HCC-2998 colon = settings: 10 µM unless noted
# M14 melanoma = settings: 10 µM unless noted
# A498 renal = settings: 10 µM unless noted
SMILES,growth (NCI-H23 lung),growth (NCI-H460 lung),growth (K-562 leukemia),growth (RXF 393 renal),growth (SF-295 CNS),growth (HT29 colon),growth (U251 CNS),growth (SK-MEL-5 melanoma),growth (UO-31 renal),growth (CAKI-1 renal),growth (HL-60(TB) leukemia),growth (CCRF-CEM leukemia),growth (RPMI-8226 leukemia),growth (HS 578T breast),growth (T-47D breast),growth (BT-549 breast),growth (HCT-116 colon),growth (HCC-2998 colon),growth (M14 melanoma),growth (A498 renal)
CC(=O)O[C@@H]1C2=C(C)C3(CC3)[C@@](C)(O)C(=O)C2=C[C@@]1(C)CO,-33.2% (active),2.34% (active),1.92% (active),-89.6% (active),-3.92% (active),5.12% (active),-2.05% (active),-86.1% (active),-51% (active),3.26% (active),-4.61% (active),10.9%,-18.8% (active),-9.28% (active),7.72% (active),-32.6% (active),6.86% (active),-68.7% (active),,
CC[C@]12C=CCN3CC[C@@]4(c5ccc(OC)cc5N(C)[C@H]4[C@@](O)(C(=O)OC)[C@@H]1OC(=O)CCCN1CCN(CCCC(=O)O[C@@H]4[C@]5(CC)C=CCN6CC[C@@]7(c8ccc(OC)cc8N(C)[C@H]7[C@@]4(O)C(=O)OC)[C@@H]65)CC1)[C@@H]32,-80.6% (active),-80.3% (active),-62% (active),-88.5% (active),-85.9% (active),-81.3% (active),-83.7% (active),-95.9% (active),-88.8% (active),-97% (active),-66.6% (active),-56.7% (active),-55.2% (active),-61.7% (active),-68.3% (active),-88.3% (active),,-86.6% (active),-80.6% (active),-58.2% (active)
CC1([N+](=O)[O-])COP(=O)(Nc2ccc(F)cc2)OC1 (centres undefined),96.4%,106%,103%,100%,106%,96.5%,,98.2%,73.9%,107%,90.4%,96.3%,,103%,82.9%,96.8%,99.4%,99.5%,101%,
O=C(CCc1ccco1)NC1CCN(CC2(c3ccc(Cl)cc3)CCC2)CC1,-22.6% (active),3.79% (active),3.19% (active),28.4%,-46.5% (active),10.5%,7.34% (active),-9.97% (active),10.7%,5.62% (active),-42.7% (active),6.1% (active),-5.13% (active),28.7%,15.4%,12.4%,7.86% (active),11.4%,10.3%,-15% (active)
COc1cc(CNCCc2ccc(Cl)cc2)cc(OC)c1O,67%,83.3%,21.7%,66.3%,,64.4%,58.5%,72.8%,61%,58.4%,54.4%,46.9%,42.4%,62.6%,61.7%,71.8%,60.9%,83.2%,64.8%,66.3%
CC(=O)O[C@H]1CC[C@H]2[C@@H]3CC[C@H]4CC=C(C)C[C@]4(C)[C@H]3CC[C@]12C,104%,113%,,111%,103%,98.4%,110%,,92.3%,50.7%,89.9%,108%,109%,109%,92.1%,107%,103%,111%,101%,104%
N#CC1c2ccccc2C=CN1C(=O)c1ccc(N(CCCl)CCCl)cc1 (centres undefined),,111%,65.8%,89.7%,90.6%,98.7%,,84%,71%,69.1%,65.9%,87%,69.2%,99.5%,65.3%,89.8%,104%,101%,116%,106%
